# High-throughput results deposited in PubChem by several laboratories.
# Hits are enriched below; roughly 2% of the tested compounds scored in any of these assays.
# Calb FLC: affects C. albicans growth with fluconazole. C. albicans CaCi-2 (fluconazole-resistant clinical isolate) + fluconazole, Alamar Blue growth, 48 h. 300,000 compounds, 0.57% hits. growth inhibition, % (no concentration beside the values);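 active means growth inhibition above about 58% in most replicates, limit read from the data, passing the limit was not always enough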;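 further: all wells also contain fluconazole at 8 µg/ml as a sub-toxic cotreatment; 0% = median of DMSO wells and 100% = median of geldanamycin control wells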
# SKKanGAS inh: SKKanGAS growth inhibition. inhibition, % at 7.5 µM. 300,000 compounds, 1.3% hits. AID 1662. S. pyogenes SKKanGAS, kanamycin growth, BacTiter-Glo, 6 h;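 active means mean replicate score, as percent of positive control median, at least 50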;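 further: strain carries kanamycin resistance gene driven by streptokinase promoter and grows in 40 µg/ml kanamycin; loss of luminescence reflects streptokinase promoter inhibition or plain growth inhibition; 0% = median of DMSO wells and 100% = positive control at its reference dose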
# PolyA inh: blocks polyadenylation in yeast reporter cells | S. cerevisiae SKY197-pL101 polyadenylation reporter, beta-gal luminescence; efflux-impaired pdr1/pdr3 knockout yeast; score 100 = 6 SD above DMSO | activity score, % at 12 µM | 300,000 compounds, 0.02% hits | AID 1875;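 active means lowest replicate activity score at least 50, where 100 means six control SD above control mean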;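 further: yeast exposed to compound for 9 h at 30 °C; higher score means more reporter readthrough which indicates perturbed polyadenylation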
# Platelet DG rel: modulates dense granule release in human platelets; 300,000 compounds, 0.22% hits; inhibition, %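 (compounds screened at 7.5 µM in platelet-rich plasma)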; human platelet-rich plasma, SFLLRN dense granule ATP release, luminescence; AID 1663;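 active means mean replicate score, as percent of positive control, at or above 50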
# CR mimetic SO: lowers age-related superoxide in aged yeast cells. S. cerevisiae aged cells, superoxide DHE fluorescence; stronger effect = lower value. AID 2690. superoxide response (% of plate mean), % at 10 µM. 330,000 compounds, 0.18% hits;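 active means superoxide response under a set limit, about three screen SD below normal, cut at about 65% in these data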;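 further: yeast aged for seven days with compound at 30 °C before DHE staining; 100% = average MFI of all compound-treated wells on the plate with controls excluded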
# * marks the source's active call; other numbers are inactive results; ? = inconclusive; . = no result given.
SMILES,Calb FLC,SKKanGAS inh,PolyA inh,Platelet DG rel,CR mimetic SO
CC(=O)c1ccc(NC(=O)c2ccn[nH]2)cc1,7,6,20,50*,93
COc1cccc(NCc2cc(=O)oc3cc(C)c(O)cc23)c1,9,99*,-4,-2,102
COc1ccc(-c2cc(-c3c(O)c(OC)c4occc4c3OC)[nH]n2)cc1,102*,36,-15,2,106
OC(COc1cccc2ccccc12)CN1CCN(c2ccc(Cl)cc2)CC1 (stereo unspecified),9,57*,-12,-2,106
O=C(Cc1c(F)cccc1Cl)NNC(=O)c1ccncc1,.,.,.,.,80
Cc1[nH]n2c(=O)cc(-c3ccc([N+](=O)[O-])cc3)nc2c1-c1ccccc1,-1,102*,-3,.,98
COc1ccc(-n2cnnc2SCc2csc(-c3ccccc3)n2)cc1,-8,-1,-6,0,98
CCN1CCN(Cc2ccc(NC(=O)c3ccc(C)c(/C=C/c4cnc(Nc5cc(N6CCNCC6)nc(C)n5)cn4)c3)cc2C(F)(F)F)CC1,-4,61*,-6,-3,101
CC(=O)OCC1=C(C(=O)O)N2C(=O)C(NC(=O)CC(C)c3ccccc3)C2SC1 (stereo unspecified),.,.,.,.,96
CCc1cc[n+](C2=C([O-])c3ccccc3C(=O)/C2=N\S(=O)(=O)c2cccs2)cc1,-7,89*,0,3,102
Cc1ccccc1/C=C/C(=O)c1ccc([N+](=O)[O-])o1,16,62*,8,6,73
CCOC(=O)c1c(-c2cccc([N+](=O)[O-])c2)cn2ccccc12,29,21,-31,10,100
COc1ccc(OC)c(/C=C2\SC(=S)N(NS(=O)(=O)c3ccc(C)cc3)C2=O)c1,89*,21,-14,3,100
CCN1C(=O)/C(=C\c2ccc(-c3ccc([N+](=O)[O-])cc3OC)o2)SC1=Nc1cccc(C(=O)O)c1,?,56*,-21,1,.
COc1cccc(NC(=O)C2CCCO2)c1 (stereo unspecified),0,-2,-5,9,118
CCCOc1ccc(C(=O)Nc2ccc(S(=O)(=O)Nc3cc(C)nc(C)n3)cc2)cc1,5,-5,11,-3,62*
O=[N+]([O-])c1c(Nc2ccccn2)cc(Cl)c2nonc12,-6,16,-99,59*,87
COc1ccc(C2C3=C(Nc4ncnn42)c2ccccc2CC3)cc1OC (stereo unspecified),-1,3,-1,-1,90
Cc1cc(C)n(-c2nc(Nc3ccccc3C)nc(-n3nc(C)cc3C)n2)n1,51,98*,-19,18,106
N#Cc1c(-c2ccccc2)c(-c2ccccc2)nn(CC(=O)NNC(=O)Nc2ccc(Cl)c(Cl)c2)c1=O,42,62*,8,-1,93
CCN1/C(=C/c2ccc3cccc(C)c3[n+]2CC)Sc2ccccc21,106*,52*,-1,-5,134
Cc1ccc(SCc2ccc(C(=O)N3CCCC3)cc2)cc1,-19,14,-14,-11,72
CC(C)N1CCc2c(sc(NC(=O)c3nc4ccccc4s3)c2C(N)=O)C1,119*,17,-7,1,90
CCCCn1c(N)c(N(Cc2ccccc2OC)C(=O)c2c(CC)noc2C)c(=O)[nH]c1=O,0,-1,-28,6,100
CCOc1cc(/C=C\[N+](=O)[O-])ccc1OCC(=O)Nc1ccccc1C,-10,58*,-61,5,90
SMILES,Calb FLC,SKKanGAS inh,PolyA inh,Platelet DG rel,CR mimetic SO
Cc1ccc(O)c(CNc2cccc3cccnc23)c1,1,8,-31,3,88
CCOC(=O)Cc1csc(NC(=O)c2ccc3ncsc3c2)n1,116*,0,-8,10,109
Cc1nn(-c2ccccc2)c(Cl)c1/C=N/NC(=O)c1ccn[nH]1,-2,-1,-1,2,99
COc1ccc(S(=O)(=O)N2CCCCC2)cc1NC(=O)Cn1cnc2c1c(=O)n(C)c(=O)n2C,.,.,.,.,106
COc1cc(OC)cc(C(=O)NCC(=O)OCC(=O)N2CC(C)CC(C)C2)c1 (stereo unspecified),1,-12,5,3,86
CC(NCc1ccc(-c2ccccc2)cc1)C(O)c1ccccc1 (stereo unspecified),1,4,-2,1,103
O=C(Nn1nnnc1Nc1ccccc1)C12CC3CC(CC(C3)C1)C2,2,14,1,-35,123
CNC(=O)C(C)Sc1ccc(S(=O)(=O)N2CCOCC2)cn1 (stereo unspecified),.,.,.,.,100
COc1ccc(C2Oc3ccccc3C3=C2C(c2cccs2)n2ncnc2N3)cc1 (stereo unspecified),9,78*,14,0,89
O=C(Nc1nnc(-c2ccc(F)cc2)o1)c1cccc([N+](=O)[O-])c1,91*,84*,21,-6,103
COC(=O)[C@@]1(Cc2ccccc2)[C@H]2C(=O)N(C)C(=O)[C@H]2[C@H]2CN=C(SCC(=O)c3ccccc3)N21,.,.,.,.,94
O=C(Nc1ccc2c(c1)CN(Cc1ccc(CO)o1)CC2)c1ccc(C(F)(F)F)cc1,48,20,-13,-6,109
O=C(Nc1ccc(NC(=O)C2CCCCC2)nc1)c1cccs1,34,-5,-8,-15,107
O=C(NNC(=O)c1ccc(Br)cc1)c1ccncc1,14,6,-10,0,99
O=C(Cn1c(=O)oc2ccccc21)NCCc1ccccc1Cl,-4,2,5,3,116
COc1cc2cc(Oc3ccc4ccc(=O)oc4c3)c(=O)oc2cc1O,1,59*,-13,3,96
COC(=O)N/N=C/c1ccc(-c2ccc(Cl)cc2Cl)o1,0,-2,-6,2,83
CCOC(=O)C1=CN(c2cccc(F)c2)C=C(C(=O)OCC)C1c1cc(OC)c(O)c([N+](=O)[O-])c1,8,27,4,6,94
O=C(Nc1ccc(S(=O)(=O)N2CCCC2)cc1)c1ccc([N+](=O)[O-])cc1,0,-3,-10,0,94
O=C(CSc1nnc2c3ccccc3c3ccccc3c2n1)Nc1ccccc1F,-4,9,2,55*,96
COC(=O)C1CCN(S(=O)(=O)c2cc3c4c(c2)CCN4C(=O)CC3)CC1,-2,10,-3,-3,.
CCN1CCCc2cc(CN(CCN3CCOCC3)C(=S)Nc3ccccc3OC)ccc21,1,0,-14,9,82
CCc1ccccc1NC(=S)NCCSc1ccc(Cl)cc1,-8,50*,-2,7,98
CC(C)(C)c1ccc(CN(Cc2ccco2)Cc2nnnn2C2CCCC2)cc1,11,51*,-2,-2,106
CC(=O)Nc1ccc(NC(=O)CSc2ccc3nnc(CCNS(=O)(=O)c4ccc(C)cc4)n3n2)cc1,77*,-5,4,3,103
O=C(COc1c(F)c(F)c(C(F)(F)F)c(F)c1F)Nc1ccc(N2CCOCC2)c(Cl)c1,19,6,9,-2,107
